Consider eight compounds from PubChem BioAssay (Tox21).

A short description of experiment [1]: qHTS assay to identify small molecule antagonists of the estrogen related receptor (ERR) signaling pathway from Tox21 library - cell viability counter screen (AID 1224834). Also: nearly all actives have a fitted effect of over 30% in size. Also: potency is read from the fitted curve at half-maximal effect. In short, it runs like this:
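Viability readout (CellTiter-Fluor fluorescence, 30 min at 37 C) multiplexed with the ERR assay; cells treated 17.5 h at 37 C with compounds delivered in DMSO.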
On the technique in general: qHTS replaces the single test concentration by a dilution series.

The target in experiment [2] is Luciferin 4-monooxygenase (Photinus pyralis) (UniProt P08659). Briefly: qHTS assay to identify small molecule inhibitors of firefly luciferase (AID 1224835). Also: series mostly up to about 120 µM; nearly all actives have a fitted effect of over 25% in size. In short, it runs like this: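 Biochemical qHTS: compounds run as interplate titrations against purified firefly enzyme, with D-luciferin and ATP each at its KM concentration. Light output recorded by CCD imaging.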

Experiment [3] in a line: qHTS assay to identify small molecule agonists of the constitutive androstane receptor (CAR) signaling pathway - cell viability counter screen (AID 1224836). Also: series mostly up to about 92 µM; nearly all actives have a fitted effect of over 45% in size. In short, it runs like this:
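HepG2 cells stably carrying hCAR and a CYP2B6-2.2kb reporter were plated 4 h, then given compounds at 15 concentrations plus PK11195 (final 0.75 uM). After 23 h at 37 C, viability was read by CellTiter-Fluor fluorescence.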

A short description of experiment [4]: qHTS assay to identify small molecule antagonists of the constitutive androstane receptor (CAR) signaling pathway - cell viability counter screen (AID 1224837). Also: series mostly up to about 92 µM; nearly all actives have a fitted effect of over 45% in size. In short, it runs like this: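 Fluorescence from CellTiter-Fluor served as the viability signal. Human hepatoma HepG2 cells stably bearing hCAR and CYP2B6-2.2kb received compound plus CITCO (50 nM final) for 23 hr.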

Experiment [5] deals with Nuclear receptor subfamily 1 group I member 3 (Homo sapiens) (UniProt Q14994). Briefly: qHTS assay to identify small molecule antagonists of the constitutive androstane receptor (CAR) signaling pathway (AID 1224838). Also: nearly all actives have a fitted effect of over 40% in size. In short, it runs like this:
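Quantitative HTS in double-stable HepG2-CYP2B6-hCAR cells. After 4 h plating, cells get compound (15 concentrations) and CITCO at 50 nM final, incubate 24 h at 37 C, then ONE-Glo luminescence is read.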

Experiment [6] has the same target. Briefly: qHTS assay to identify small molecule agonists of the constitutive androstane receptor (CAR) signaling pathway (AID 1224839). Also: nearly all actives have a fitted effect of over 15% in size. Also: potency is read from the fitted curve at half-maximal effect.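 As to activation: HepG2 cells stably carrying human CAR and a CYP2B6 luciferase reporter; series mostly up to about 92 µM.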 In short, it runs like this:
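HepG2 cells stably expressing hCAR and a CYP2B6-2.2kb luciferase reporter were treated with compounds at 15 concentrations plus 0.75 uM PK11195 (final) for 24 h at 37 C; luminescence was read after ONE-Glo addition.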

A short description of experiment [7]: qHTS assay to identify small molecule antagonists of the estrogen related receptor signaling pathway with the pleiotropic PPARgamma coactivator (PGC) from Tox21 10K library - cell viability counter screen (AID 1224840; active = well fitted cell-killing curve with a large enough effect in the repeat runs, not every such curve was filed as active; also: nearly all actives have a fitted effect of over 40% in size). In short, it runs like this:
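Compounds in DMSO, alongside positive and negative controls, were pinned onto PGC/ERR cells (2,000 per well). Exposure lasted 17.5 hours at 37 C, followed by a 30-minute CellTiter-Fluor incubation and fluorescence reading.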

Experiment [8] is described as follows: qHTS assay to identify small molecule agonists of the hypoxia (HIF-1) signaling pathway - cell viability counter screen (AID 1224844; calls by dose curve; also: nearly all actives have a fitted effect of over 50% in size). In short, it runs like this: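 Luminescent ATP content (CellTiter-Glo, 30 min, room temperature) served as the viability measure in HRE-bla ME-180 cells exposed to compounds for 17 hrs in low-serum medium (0.5% dialyzed FBS).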

Experiment [9] can be described thus: qHTS assay to identify small molecule agonists of H2AX (AID 1224845; active = well fitted activation curve with a large enough effect in the signal ratio in the repeat runs, not every such curve was filed as active; the % refers to the signal ratio). In short, it runs like this:
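Wild-type CHO-K1 cells, plated overnight, exposed 3hr at 37C to 15 concentrations (0.76% DMSO final). Lysed, then HTRF anti-pH2AX (S139) cryptate and anti-H2AX-d2 antibodies, 24 hr room temperature; 665/620 nm emission read.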

The nature of experiment [10]: qHTS assay to identify small molecule agonists of the hypoxia (HIF-1) signaling pathway (AID 1224846; active = well fitted activation curve with a large enough effect in the signal ratio in the repeat runs, not every such curve was filed as active; the % refers to the signal ratio). In short, it runs like this:
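Measured by blue/green FRET after loading CCF4-AM: beta-lactamase expressed from a hypoxia response element in ME-180 cells. Test agents were delivered in DMSO and left 17 hrs; cells had been plated 5 hrs earlier in low-serum (0.5% dialyzed FBS) medium.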

A short description of experiment [11]: qHTS assay to identify small molecule agonists of H2AX - cell viability counter screen (AID 1224847; calls by dose curve; also: top concentration of the series differs between compounds; nearly all actives have a fitted effect of over 30% in size). In short, it runs like this: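 Wild-type CHO-K1 cells (10% FBS medium) were plated overnight at 37C, exposed to compounds at 15 concentrations for 3 hr at 37C (0.76% DMSO final), and viability was read as CellTiter-Glo luminescence after 30 min at room temperature.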

Experiment [12] in a line: qHTS RealTime-Glo MT Cell Viability Assay in HepG2 cells - 24 hour (AID 1224867). Also: nearly all actives have a fitted effect of over 50% in size. In short, it runs like this: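 Viability was tracked continuously by NanoLuc luminescence from prosubstrate reduced by living HepG2 cells, at successive time points over 40 h of compound exposure. Cells with reagent were preincubated 5 h at 37 °C before compound addition.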
The nature of experiment [13]: qHTS RealTime-Glo MT Cell Viability Assay in HEK293 cells - 32 hour (AID 1224868). Also: nearly all actives have a fitted effect of over 50% in size. Also: potency is read from the fitted curve at half-maximal effect. In short, it runs like this: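 Viability tracked continuously by luminescence as live cells reduce a prosubstrate for NanoLuc; HEK293 cells preincubated 5 h, compound-treated at 37 C, and read at 0, 8, 16, 24, 32 and 40 h.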
Experiment [14] in a line: A CellTox Green Cytotoxicity Assay to monitor cytotoxicity in HEK293 cells - 0 hour (AID 1224869). Also: nearly all actives have a fitted effect of over 50% in size. In short, it runs like this:
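Each value comes from one timepoint of a single continuous run in which HEK293 cells with CellTox Green were exposed to compound for up to 40 h at 37 C, dye fluorescence rising with cell death.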

A short description of experiment [15]: qHTS RealTime-Glo MT Cell Viability Assay in HepG2 cells - 40 hour (AID 1224870). Also: nearly all actives have a fitted effect of over 50% in size. In short, it runs like this:
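HepG2 cells (600/well) mixed with RealTime-Glo MT reagent, settled 5 h at 37 C/5% CO2 before compound addition. Nonlytic NanoLuc luminescence from viable-cell prosubstrate reduction read repeatedly during 40 h treatment at 37 C.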

In experiment [16] the target is Thyrotropin receptor (Homo sapiens) (UniProt P16473). Briefly: qHTS assay to identify small molecule agonists of the thyroid stimulating hormone receptor (TSHR) signaling pathway (AID 1224843; calls by dose curve; also: nearly all actives have a fitted effect of over 45% in size; also: potency is read from the fitted curve at half-maximal effect). In short, it runs like this: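 TSHR-HEK293 cells in agonist mode, 30 min room-temperature step, then cAMP measured by competitive HTRF (cAMP-d2 with anti-cAMP cryptate) after 1 h at room temperature. Tested at 15 concentrations in triplicate.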

“And” between values parts separate entries of the source, which are not always exact repeats. Equal values may be shown once. Inconclusive results are not listed. More than one record can exist for a structure, and the calls need not agree. The source made the active and inactive calls. Unless noted, calls follow the shape of the dose curve; as a rule, active = well fitted curve in the direction sought with a large enough effect in the repeat runs; inconclusive = weak or mixed curves; inactive = no such curve, though single readings can be large; an effect the other way counts as inactive or inconclusive.

Chain of Thyrotropin receptor (Homo sapiens) (P16473 whole entry, looked up): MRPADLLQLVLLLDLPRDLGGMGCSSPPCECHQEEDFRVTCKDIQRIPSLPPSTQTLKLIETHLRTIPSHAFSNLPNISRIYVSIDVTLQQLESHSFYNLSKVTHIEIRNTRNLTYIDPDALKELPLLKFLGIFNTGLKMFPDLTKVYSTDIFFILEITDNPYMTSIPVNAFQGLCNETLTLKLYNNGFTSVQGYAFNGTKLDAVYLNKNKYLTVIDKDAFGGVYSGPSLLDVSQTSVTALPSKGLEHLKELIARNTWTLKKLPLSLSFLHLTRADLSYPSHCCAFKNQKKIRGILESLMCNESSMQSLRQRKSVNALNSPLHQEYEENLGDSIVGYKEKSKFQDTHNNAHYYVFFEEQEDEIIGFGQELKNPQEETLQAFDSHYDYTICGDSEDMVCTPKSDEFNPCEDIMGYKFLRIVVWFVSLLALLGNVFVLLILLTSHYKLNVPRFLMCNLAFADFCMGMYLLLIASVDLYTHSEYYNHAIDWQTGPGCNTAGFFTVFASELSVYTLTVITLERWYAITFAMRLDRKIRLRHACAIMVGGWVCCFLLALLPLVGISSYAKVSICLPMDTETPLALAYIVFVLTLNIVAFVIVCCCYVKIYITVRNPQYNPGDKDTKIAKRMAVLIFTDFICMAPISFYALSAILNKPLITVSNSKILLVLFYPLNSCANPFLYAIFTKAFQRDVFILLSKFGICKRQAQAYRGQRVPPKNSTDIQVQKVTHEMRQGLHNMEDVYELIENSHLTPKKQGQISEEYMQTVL
Chain of Nuclear receptor subfamily 1 group I member 3 (Homo sapiens) (Q14994 whole entry, looked up): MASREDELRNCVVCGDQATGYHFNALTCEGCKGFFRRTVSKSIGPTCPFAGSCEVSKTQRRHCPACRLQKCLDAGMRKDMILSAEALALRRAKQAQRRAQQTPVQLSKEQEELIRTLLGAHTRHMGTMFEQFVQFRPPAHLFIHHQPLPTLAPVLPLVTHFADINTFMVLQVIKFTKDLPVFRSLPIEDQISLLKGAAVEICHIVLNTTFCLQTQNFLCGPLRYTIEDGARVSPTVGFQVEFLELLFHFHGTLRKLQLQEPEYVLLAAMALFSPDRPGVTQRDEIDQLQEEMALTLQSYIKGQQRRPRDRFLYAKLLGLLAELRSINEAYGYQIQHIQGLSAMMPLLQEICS
Chain of Luciferin 4-monooxygenase (Photinus pyralis) (P08659 whole entry, looked up): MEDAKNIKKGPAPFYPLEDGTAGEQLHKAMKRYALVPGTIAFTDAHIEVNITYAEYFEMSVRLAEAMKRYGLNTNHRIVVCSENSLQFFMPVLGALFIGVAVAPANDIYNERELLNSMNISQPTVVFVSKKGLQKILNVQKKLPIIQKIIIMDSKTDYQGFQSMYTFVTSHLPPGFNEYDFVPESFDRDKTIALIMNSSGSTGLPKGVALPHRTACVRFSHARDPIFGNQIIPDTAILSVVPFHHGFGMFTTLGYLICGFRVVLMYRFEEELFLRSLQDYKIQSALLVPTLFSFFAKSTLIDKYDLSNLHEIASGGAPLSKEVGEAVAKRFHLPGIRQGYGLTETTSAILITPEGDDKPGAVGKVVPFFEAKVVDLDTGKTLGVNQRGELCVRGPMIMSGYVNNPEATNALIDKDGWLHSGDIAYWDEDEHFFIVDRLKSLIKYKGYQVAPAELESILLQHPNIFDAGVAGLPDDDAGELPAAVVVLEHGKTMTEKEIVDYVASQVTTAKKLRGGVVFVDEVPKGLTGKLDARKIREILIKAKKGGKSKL

With `NCCNc1cccc2ccccc12`, the Potency in experiment [1] was 68.5 µM (active) and inactive; in experiment [13] it was 54.9 µM (active) and 53.6 µM (active) and inactive. For the same compound, the Potency entry in experiment [2], in experiment [3], in experiment [4], in experiment [5], in [6] and in experiment [7] was “inactive” in each case. The Potency entry in [8], in experiment [9], in experiment [11] and in [14] was “inactive” each time. In addition, the compound was classed as inactive in experiment [10], in experiment [12] and in experiment [15].

Turning to `CN(C)Cc1cc(CN(C)C)c(O)c(CN(C)C)c1`, the Potency result in [1], in [2], in experiment [3], in experiment [4], in [5] and in experiment [6] was “inactive” in each case. For the same compound, the Potency entry in [7], in experiment [16], in experiment [8], in experiment [9], in [11] and in experiment [13] was “inactive” each time. The Potency result in experiment [14] is “inactive”. Further, the call in experiment [10], in experiment [12] and in [15] was inactive.

On to `COc1ccccc1O`, for which the Potency entry in experiment [1], in [2], in [3], in [4], in [5] and in [6] was “inactive” throughout. Also, the Potency entry in experiment [7], in [16], in experiment [8], in experiment [9], in experiment [11] and in experiment [13] was “inactive” in each case. The Potency entry in experiment [14] was “inactive”. The result in [10], in experiment [12] and in experiment [15] was inactive.

`CCCCOCCOCCSC#N`: the Potency result in experiment [1], in [2], in experiment [3], in experiment [4], in experiment [5] and in experiment [6] was “inactive” throughout. Also, the Potency entry in experiment [7], in experiment [16], in experiment [8], in [9], in experiment [11] and in experiment [13] was “inactive” each time. Besides, the Potency result in experiment [14] was “inactive”. The result in experiment [10], in experiment [12] and in experiment [15] was inactive.

For `O=C1OC(c2ccc(O)cc2)(c2ccc(O)cc2)c2ccccc21`, the Potency entry in [1], in [2], in experiment [3], in experiment [4], in experiment [5] and in experiment [7] was “inactive” in each case. For the same compound, the Potency entry in experiment [16], in experiment [8], in experiment [9], in experiment [11], in experiment [13] and in experiment [14] was “inactive” each time. Also, in experiment [6], the Potency was 60.7 µM (active) and 8.63 µM (active) and 4.73 µM (active). Moreover, the outcome in [12] and in experiment [15] was inactive.

For `CC(C)(C)CC(C)(C)c1ccc(O)c(-n2nc3ccccc3n2)c1`, the Potency result in experiment [1], in experiment [2], in [3], in experiment [4], in [5] and in experiment [7] was “inactive” throughout. In addition, the Potency entry in experiment [8], in experiment [9], in experiment [11] and in experiment [14] was “inactive” each time. Also, the Potency in [6] was 27.7 µM (active) and inactive; in [16] it was 27.7 µM (active) and 15.4 µM (active); in [13], 49.7 µM (active) and inactive. Further, the outcome in [10], in [12] and in experiment [15] was inactive.

Regarding `COCC(C)N` (stereo not given), the Potency entry in experiment [1], in experiment [2], in experiment [3], in [4], in experiment [5] and in experiment [6] was “inactive” each time. Moreover, the Potency entry in experiment [7], in experiment [16], in [8], in experiment [9], in experiment [11] and in experiment [13] was “inactive” throughout. Also, the Potency result in experiment [14] is “inactive”. Besides, the call in experiment [10], in experiment [12] and in experiment [15] was inactive.

`CN/C(=C\[N+](=O)[O-])NCCSCc1ccc(CN(C)C)o1`: the Potency result in experiment [1], in experiment [2], in [3], in [4], in experiment [5] and in experiment [6] was “inactive” each time. For the same compound, the Potency result in experiment [7], in experiment [16], in [8], in [9], in experiment [11] and in experiment [13] was “inactive” throughout. Also, in [14], the Potency entry is “inactive”. The outcome in experiment [12] and in experiment [15] was inactive.
